Data published in PubChem BioAssay (NCI).
Compounds without any hit were thinned out: in the full panel of roughly 83,000, 20% have a hit.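 Single-concentration screen, 48 h exposure, 96-well plates. Endpoint: percent growth. Below 10 = active.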 Activity calls are given as the source filed them.

Columns and labels:
Assay in all cases: NCI-60 one-dose screen, 48 h (100 = growth as untreated, 0 = no growth, -100 = all killed)
Conditions in all cases: 10 µM unless noted
HCT-15 colon = test system: HCT-15 colon
HT29 colon = test system: HT29 colon
SNB-75 CNS = test system: SNB-75 CNS
SNB-19 CNS = test system: SNB-19 CNS
U251 CNS = test system: U251 CNS
PC-3 prostate = test system: PC-3 prostate
SK-MEL-5 melanoma = test system: SK-MEL-5 melanoma
UACC-62 melanoma = test system: UACC-62 melanoma
LOX IMVI melanoma = test system: LOX IMVI melanoma
SK-MEL-28 melanoma = test system: SK-MEL-28 melanoma

Measured: growth

CCNCc1ccncc1
inactive: HCT-15 colon 104% | HT29 colon 102% | SNB-75 CNS 92.5% | SNB-19 CNS 106% | U251 CNS 94.9% | PC-3 prostate 85.2% | SK-MEL-5 melanoma 102% | UACC-62 melanoma 109% | LOX IMVI melanoma 93.6% | SK-MEL-28 melanoma 119%

CC/C=C\C[C@H](O)C/C=C1/C(=O)C(Cl)=C[C@@H]1C/C=C\CCCC(=O)OC
active: HCT-15 colon -61.5% | HT29 colon -76.7% | SNB-19 CNS -10.9% | U251 CNS -75.7% | PC-3 prostate -33.9% | SK-MEL-5 melanoma -77.7% | UACC-62 melanoma -57% | LOX IMVI melanoma -89.9% | SK-MEL-28 melanoma -2.03%
inactive: SNB-75 CNS 50%

CC1CCc2c(sc(NC(=O)CSc3nnc4ccccn34)c2C(N)=O)C1 (stereo not given)
inactive: HCT-15 colon 106% | HT29 colon 117% | SNB-75 CNS 104% | SNB-19 CNS 115% | U251 CNS 108% | PC-3 prostate 106% | SK-MEL-5 melanoma 99.3% | UACC-62 melanoma 101% | LOX IMVI melanoma 90.5% | SK-MEL-28 melanoma 137%

COc1cccc(/C=C/c2c(C(=O)O)cccc2[N+](=O)[O-])c1OC
inactive: HCT-15 colon 103% | HT29 colon 104% | SNB-75 CNS 89.3% | SNB-19 CNS 105% | U251 CNS 95.9% | PC-3 prostate 96.8% | SK-MEL-5 melanoma 106% | UACC-62 melanoma 109% | LOX IMVI melanoma 99.2% | SK-MEL-28 melanoma 109%

COc1ccc2c(c1)C(=O)/C(=C/c1ccc(O)cc1)O2
inactive: HCT-15 colon 52.1% | HT29 colon 90.1% | SNB-75 CNS 67.5% | SNB-19 CNS 89.3% | U251 CNS 92.9% | PC-3 prostate 39.6% | SK-MEL-5 melanoma 87.8% | UACC-62 melanoma 77.1% | LOX IMVI melanoma 45.5% | SK-MEL-28 melanoma 92.6%

O=C1CCCCN1CCCCC#Cc1ccccc1C#Cc1ccccn1
inactive: HCT-15 colon 94.7% | HT29 colon 88.6% | SNB-75 CNS 91.9% | SNB-19 CNS 108% | U251 CNS 88.9% | PC-3 prostate 95.1% | SK-MEL-5 melanoma 98.2% | UACC-62 melanoma 83.9% | LOX IMVI melanoma 96.8% | SK-MEL-28 melanoma 110%

O=C(/C=C/c1ccccc1)n1c(-c2ccc(Cl)cc2)nc2ccccc21
active: HCT-15 colon -24.8% | HT29 colon -40.6% | U251 CNS -0.388% | PC-3 prostate 6.09% | SK-MEL-5 melanoma -70.6% | UACC-62 melanoma -84.7% | LOX IMVI melanoma -82.9% | SK-MEL-28 melanoma -65.4%
inactive: SNB-75 CNS 18.1% | SNB-19 CNS 41.1%

COc1cc(C(=O)CCCl)ccc1O
inactive: HCT-15 colon 95.2% | HT29 colon 112% | SNB-75 CNS 85.8% | SNB-19 CNS 101% | U251 CNS 103% | PC-3 prostate 95% | SK-MEL-5 melanoma 103% | UACC-62 melanoma 97.4% | LOX IMVI melanoma 90.5% | SK-MEL-28 melanoma 107%

COc1cc(Cn2c(SCCC(=O)Nc3ccc(F)cc3)nc3ccccc3c2=O)cc(OC)c1OC
inactive: HCT-15 colon 79% | HT29 colon 86.9% | SNB-75 CNS 80.3% | SNB-19 CNS 80.4% | U251 CNS 95.2% | PC-3 prostate 75.8% | SK-MEL-5 melanoma 85% | UACC-62 melanoma 76.4% | LOX IMVI melanoma 90.9% | SK-MEL-28 melanoma 99.8%

O=c1[nH]c(-c2cn(-c3ccc(Cl)cc3)nn2)nc2ccccc12
inactive: HCT-15 colon 101% | HT29 colon 72.3% | SNB-19 CNS 72.8% | U251 CNS 74.5% | PC-3 prostate 74.8% | SK-MEL-5 melanoma 79% | UACC-62 melanoma 60.9% | LOX IMVI melanoma 90.8% | SK-MEL-28 melanoma 58.1%
active: SNB-75 CNS -9.19%

O=S=Nc1ccc([N+](=O)[O-])cc1
inactive: HCT-15 colon 85.2% | HT29 colon 94.1% | SNB-75 CNS 88.7% | SNB-19 CNS 103% | U251 CNS 91.6% | PC-3 prostate 96.8% | SK-MEL-5 melanoma 101% | UACC-62 melanoma 73% | LOX IMVI melanoma 71.2% | SK-MEL-28 melanoma 107%

Nc1c(C(=O)Nc2cccc(Cl)c2Cl)sc2nc3c(cc12)C(=O)CCC3
inactive: HCT-15 colon 75.5% | HT29 colon 85.5% | SNB-75 CNS 54.7% | SNB-19 CNS 70.2% | U251 CNS 120% | PC-3 prostate 93.7% | SK-MEL-5 melanoma 49.8% | UACC-62 melanoma 64.6% | LOX IMVI melanoma 95.5% | SK-MEL-28 melanoma 65%

CSc1ccccc1C#C/C=C\C#Cc1ccccc1N1CCCC1=O
inactive: HCT-15 colon 37.6% | HT29 colon 24.1% | SNB-75 CNS 47% | SNB-19 CNS 88.5% | U251 CNS 34.3% | PC-3 prostate 46.2% | SK-MEL-5 melanoma 22.2% | UACC-62 melanoma 34.4% | LOX IMVI melanoma 30.8% | SK-MEL-28 melanoma 50.1%

Nc1nn2cc(-c3ccc(Cl)s3)nc2c2ccccc12
inactive: HCT-15 colon 87.5% | HT29 colon 92% | SNB-75 CNS 81.6% | SNB-19 CNS 93% | U251 CNS 94.7% | PC-3 prostate 83.8% | SK-MEL-5 melanoma 84% | UACC-62 melanoma 81.6% | LOX IMVI melanoma 82.2% | SK-MEL-28 melanoma 94.2%

COc1ccc(C2=CC(c3ccc(Oc4ccnc5cc(Cl)ccc45)c(OC)c3)c3c(nc(OC)[nH]c3=O)N2)cc1 (stereo not given)
inactive: HCT-15 colon 44.5% | HT29 colon 50.5% | SNB-75 CNS 73.1% | SNB-19 CNS 75.1% | U251 CNS 67.7% | PC-3 prostate 54.9% | SK-MEL-5 melanoma 74.6% | UACC-62 melanoma 51.9% | LOX IMVI melanoma 52.7% | SK-MEL-28 melanoma 91.1%

CC1=C(C#N)C(C)(C)C(C#N)=C(C)N1
inactive: HCT-15 colon 98.6% | HT29 colon 105% | SNB-75 CNS 79.5% | SNB-19 CNS 95.9% | U251 CNS 94.8% | PC-3 prostate 84.7% | SK-MEL-5 melanoma 101% | UACC-62 melanoma 105% | LOX IMVI melanoma 98.3% | SK-MEL-28 melanoma 110%

COc1ccc(/C=C2\C(=O)N(C(=O)c3csc(NC(C)=O)n3)N=C2C)cc1
inactive: HCT-15 colon 103% | HT29 colon 98.9% | SNB-75 CNS 86.5% | SNB-19 CNS 102% | U251 CNS 101% | PC-3 prostate 98.9% | SK-MEL-5 melanoma 107% | UACC-62 melanoma 108% | LOX IMVI melanoma 96% | SK-MEL-28 melanoma 110%

COc1cc(C2C=C(C)N=C3SC=C(C)N32)cc(OC)c1OC (stereo not given)
inactive: SNB-75 CNS 24.6% | SNB-19 CNS 33.5%
active: HCT-15 colon -20.4% | HT29 colon -37.2% | U251 CNS -75.6% | PC-3 prostate -17.6% | SK-MEL-5 melanoma -97.5% | UACC-62 melanoma -61.3% | LOX IMVI melanoma -82.4% | SK-MEL-28 melanoma -75.5%

CC(C)CCC[C@@H](C)[C@H]1CC[C@H]2[C@@H]3CC[C@H]4C/C(=N/O)CC[C@]4(C)[C@H]3CC[C@]12C
inactive: HCT-15 colon 111% | HT29 colon 105% | SNB-75 CNS 96.9% | SNB-19 CNS 104% | U251 CNS 96.6% | PC-3 prostate 83.4% | SK-MEL-5 melanoma 98.3% | UACC-62 melanoma 98.6% | LOX IMVI melanoma 96.6% | SK-MEL-28 melanoma 116%

CC(=O)Oc1cccc(OC(C)=O)c1OC(C)=O
inactive: HCT-15 colon 101% | HT29 colon 110% | SNB-75 CNS 88.4% | SNB-19 CNS 105% | U251 CNS 95.6% | PC-3 prostate 89.6% | SK-MEL-5 melanoma 93.8% | UACC-62 melanoma 96.8% | LOX IMVI melanoma 95.2% | SK-MEL-28 melanoma 104%

O=C(CN1CCN(c2cc3c(cc2F)c(=O)c(C(=O)O)cn3C2CC2)CC1)Nc1ccc(C(=O)/C=C/c2ccc(Cl)cc2)cc1
inactive: HCT-15 colon 111% | HT29 colon 106% | SNB-75 CNS 84.8% | SNB-19 CNS 92.9% | U251 CNS 99% | PC-3 prostate 91.7% | SK-MEL-5 melanoma 96.8% | UACC-62 melanoma 93.1% | LOX IMVI melanoma 78.9% | SK-MEL-28 melanoma 96.5%

CCOC(=O)[C@H](CSSc1ncnc2cc[nH]c12)NC(=O)[C@@H](C)c1ccc2cc(OC)ccc2c1
inactive: HCT-15 colon 19.6% | HT29 colon 15.7% | SNB-75 CNS 50.1% | SNB-19 CNS 91.8% | U251 CNS 35.6% | PC-3 prostate 36.3% | SK-MEL-5 melanoma 45% | LOX IMVI melanoma 10.3% | SK-MEL-28 melanoma 69.2%
active: UACC-62 melanoma 7.27%

COc1cc2nc(SCc3cc(OC)c(OC)c(OC)c3)n(Cc3ccccc3)c(=O)c2cc1OC
inactive: HCT-15 colon 20.1% | HT29 colon 10.6% | SNB-19 CNS 48.8% | U251 CNS 29% | PC-3 prostate 48.8% | UACC-62 melanoma 23.4% | LOX IMVI melanoma 37.7% | SK-MEL-28 melanoma 39.2%
active: SNB-75 CNS -16.6% | SK-MEL-5 melanoma -8.17%

COc1ccc(/C=C/C(=O)c2ccc(B(O)O)cc2)cc1O
inactive: HCT-15 colon 31.2% | HT29 colon 64.6% | SNB-75 CNS 72.6% | SNB-19 CNS 89.2% | U251 CNS 80.7% | PC-3 prostate 74.1% | SK-MEL-5 melanoma 93% | UACC-62 melanoma 76.9% | LOX IMVI melanoma 57.7% | SK-MEL-28 melanoma 90.3%

CCC(C)NCC(=O)O (stereo not given)
inactive: HCT-15 colon 88.5% | HT29 colon 78.8% | SNB-75 CNS 90.9% | SNB-19 CNS 107% | U251 CNS 98.7% | PC-3 prostate 102% | SK-MEL-5 melanoma 97.5% | UACC-62 melanoma 108% | LOX IMVI melanoma 109% | SK-MEL-28 melanoma 104%

NC(=O)c1c(NC(=O)c2ccc3c(c2)OCO3)sc2c1CCC(=O)C2
active: HCT-15 colon -40.5% | HT29 colon -45.5% | SNB-75 CNS -12.6% | U251 CNS -9.21% | PC-3 prostate 3.13% | SK-MEL-5 melanoma -94.2% | UACC-62 melanoma -37.8% | SK-MEL-28 melanoma -38.7%
inactive: SNB-19 CNS 14.3% | LOX IMVI melanoma 15%

CCN1C(=O)N(CC)C2C1NN=c1s/c(=C3\C(=O)N(C4CCCC4)c4ccccc43)c(=O)n12 (stereo not given)
active: HT29 colon 1.3% | SNB-75 CNS -21.9%
inactive: HCT-15 colon 15.8% | SNB-19 CNS 34.9% | U251 CNS 18.3% | PC-3 prostate 25.3% | SK-MEL-5 melanoma 12.7% | UACC-62 melanoma 34.9% | LOX IMVI melanoma 30.3% | SK-MEL-28 melanoma 57.9%
